# Values joined by “and” are separate entries in the source; they are usually repeats but may differ in a detail not shown here. Equal values may be shown once. In all, about 150,000 compounds went through this assay and about 540 (0.36%) showed an effect of 50% or more. This excerpt belongs to a sample that is enriched for strong results.
# Tested on: Plasmodium falciparum
# Experiment: Primary screen in NF54 nanoGlo assay, in single point, at 2uM, 72h; a lower Z score goes with more inhibition
# Assay type: functional, Erythrocyte
# Conditions: timepoint 72 hour
Structure (SMILES),% Inhibition,Z score,% Inhibition (2 µM)
N[C@H](C(=O)Nc1cncc(Br)c1O)C1CCOCC1,10%,-1.45,–
CCOC(=O)c1cn(CC)c2cc(NC3CCCCC3)c(F)cc2c1=O,67%,-12.03,–
C[C@H]1CCCN(c2nc(-c3ccccn3)nc3ccccc23)C1,96%,-9.05,–
Nc1nn2cc(-c3cc4ccccc4o3)nc2c2ccccc12,-6%,1.22,–
Cc1nn(C)c(C)c1CC(=O)N1CCC2(CCC2)S(=O)(=O)CC1,-5%,0.46,–
CC(C)c1nnc2c3ccccc3nc(N3CCN(C(=O)c4ccc(Cl)cc4)[C@@H](C)C3)n12,-1%,0.12,–
COc1ccc2c(c1)C(N1CCN(C(=O)CC(C)(C)C)CC1)=Nc1ccccc1O2,1%,-0.13,–
CN1CCN(c2nc3c(c(Oc4cccc(F)c4)n2)CN(S(=O)(=O)c2cccc(Cl)c2)CC3)CC1,-5%,0.66,–
O=C(N[C@H]1CCn2nccc2C1)c1ccc(OC(F)F)cn1,-8%,0.97,–
Cc1nn(-c2nc3ccccc3[nH]2)c2c1[C@@H](c1cccnc1)CC(=O)N2,68%,-14.32,–
O=C(Nc1onc2c1CCC2)c1cccc2ccccc12,20%,-2.27,–
Cc1cc(C)cc(NC(=O)Cn2ccc3ccc(-c4nnc(C)o4)cc32)c1,2%,-0.2,–
O=S(=O)(c1cccc(F)c1F)N1CCN(Cc2nccn2C(F)F)CC1,-4%,0.57,–
c1nc(CCNC[C@@H]2CCCN3CCCC[C@H]23)c[nH]1,-15%,2.93,–
COc1ccc(CN2CCc3cc(OC)c(OC)cc3[C@@H]2CNC(=O)Cc2ccccc2)cc1,-3%,0.38,–
Cc1nn(C)cc1CN(Cc1ccncc1)C1CCCCC1,8%,-1.12,–
Cc1[nH]ncc1CCCNCc1cccc(O)c1,39%,-0.35,–
Cn1c(-c2ccc(Cl)c(Cl)c2)c[n+](CC(=O)c2ccc(F)cc2)c1N,37%,-4.75,–
CC1=C(C(=O)NCCC(F)(F)F)Cn2nnnc2N1C,0%,0.01,–
COc1ccc(OC)c([C@H]2N(Cc3ccc(F)cc3)CCCN2Cc2ccccc2Cl)c1,-3%,0.37,–
COc1ccc(CC(=O)N2C3COCC2C3)nc1,33%,-3.69,–
CCN(C(=O)c1ccccc1Cc1ccc(C)cc1)C1CCOCC1,-13%,1.36,–
Cc1nc(-c2ccco2)ccc1C(=O)N[C@@H](C)c1nnnn1C,-12%,1.8,–
C[C@H](NS(=O)(=O)c1cccc2nsnc12)c1nncn1C,-8%,1.65,–
Oc1nc(-c2cccnc2)sc1-c1ccccc1,-2%,0.32,–
COc1cccc(-c2nc(C)c(C(=O)Nc3n[nH]c(CC(C)C)n3)s2)c1,–,–,82% and 77%

Structure (SMILES),% Inhibition,Z score,% Inhibition (2 µM)
COc1ccc(C2CN(Cc3ccccn3)CC2CN(Cc2ccc(F)cc2)C(C)=O)cc1 (stereo not drawn),15%,-1.72,–
Cc1cccc(Cl)c1C(=O)NC(C1CCNCC1)[C@H]1C[C@H](O)C1 (stereo partly drawn),-9%,1.88,–
CC(C)N1CC[C@H](NCCc2ccccc2)C1,-6%,0.77,–
O=C1C2C3C=CC(C3=C3CCCCC3)C2C(=O)N1c1cccc(Cl)c1 (stereo not drawn),51%,-1.24,–
CC1CCCN(C(=O)C2CCC2)C1CN (stereo not drawn),-3%,0.43,–
CC(C)c1cc(CN(Cc2cc(C(C)C)c(O)c(C(C)C)c2)C2CCCCC2)cc(C(C)C)c1O,95%,-12.83,–
COc1ccccc1N1CCN(C(=O)[C@H](C)n2ccnc2)CC1,-19%,2.94,–
COc1ccc(-c2cc3nc(C)cc(N4CCC(C(=O)NCc5ccccc5)CC4)n3n2)cc1,4%,-0.42,–
CC(=O)NC[C@H]1CN(c2ccnc(C(C)(C)C)n2)CCO1,-12%,1.4,–
CCCc1cnc(C)nc1-c1ccnc2c1ccn2C,-4%,0.73,–
CON1CCC(C(=O)NC2c3ccccc3CCC2C)CC1 (stereo not drawn),0%,-0.03,–
CCc1ccc(C2=C[C@@H](c3cccc(OC)c3)n3ncc(C(=O)Nc4ccc(C)cc4)c3N2)cc1,60%,-5.98,–
COc1ccc2cc1Oc1cccc(c1)CO[C@H]1CCN(C(=O)CN3CCC(O)CC3)C[C@H]1NC(=O)CC2,-23%,2.88,–
CN(C)Cc1ccc(O)c(CCc2ccccc2)n1,64%,-4.36,–
CC[C@@]1(C)CCCN(C(=O)Cc2c(C)noc2Cl)C1,85%,-13.67,–
CC(C)(C)[C@H]1CCc2c(sc(NC(=O)c3cc(-c4ccccc4)nc4ccccc34)c2C#N)C1,13%,-1.58,–
CN(Cc1cnc2ccccc2c1)c1cnn(C)c1,1%,-0.16,–
COCc1ncc(C)n1CC1CN(C(=O)CCc2ccccc2)C1,-10%,1.37,–
Cc1ccc(-c2nc(CC(=O)N3CCC(C(C)(C)C)C(O)C3)cs2)o1 (stereo not drawn),-3%,0.35,–
Cc1ccc(CCN2CCC[C@@H]2C(=O)O)cc1,3%,-0.5,–
COc1ccc(C(=O)c2ccccc2C(=O)Nc2cn[nH]c2)cc1,-8%,1.57,–
CCn1cc(CN2CCN3C(=O)N(c4ccccc4)C(=O)[C@@H]3C2)cn1,-2%,0.24,–
O=C(NCCCc1ccccc1)c1ccc(CN2C(=O)CCn3nccc32)cc1,58%,-2.28,–
COCCc1nc(C)c([C@H](C)Nc2ccc3c(c2)CCC(=O)N3)s1,-15%,1.74,–
COc1ncnc(OC)c1CNc1cnn(C)c1,35%,-0.52,–
CCCCn1c(NC(=O)c2ccccc2Cl)c(S(=O)(=O)c2ccccc2)c2nc3ccccc3nc21,-7%,0.7,–

# From ChEMBL document CHEMBL4888484, “Replenishing the malaria drug discovery pipeline: Screening and hit evaluation of the MMV Hit Generation Library 1 (HGL1) against asexual blood stage Plasmodium falciparum ,using a nano luciferase reporter read-out” (2022)
